Test systems include NCI-H23 lung; NCI-H226 lung; NCI-H322M lung; HOP-62 NSCLC; NCI-H460 lung; HOP-92 NSCLC; NCI-H522 lung; A549/ATCC NSCLC; 786-0 renal; COLO 205 colon; DU-145 prostate; K-562 leukemia; MALME-3M melanoma; MDA-MB-231 breast; RXF 393 renal; SF-268 CNS; SF-295 CNS; SF-539 CNS; UACC-257 melanoma; M14 melanoma.
Assay in all cases: NCI-60 one-dose screen, 48 h (100 = growth as untreated, 0 = no growth, -100 = all killed)
Holding throughout (details): 10 µM unless noted

Compounds without any hit were thinned out: in the full panel of roughly 83,000, 20% have a hit.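 Activity criterion: percent growth below 10, measured after cells in 96-well plates were exposed to a single compound concentration for 48 hours.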 Unmarked numbers belong to inactive results. The source made the active and inactive calls.

Growth data for seven compounds are collected here from PubChem BioAssay (NCI).

Consider `O=C(N/N=C\c1ccc(F)cc1)c1ccc2nc(-c3ccc(Br)cc3)[nH]c2c1`, for which the growth was 0.752% (active) in the test on NCI-H23 lung; 32.9% in the test with NCI-H226 lung; 68.1% with NCI-H322M lung; 25.1% in the test on HOP-62 NSCLC; -64.4% (active) in the test on NCI-H460 lung; 53.3% in the test on HOP-92 NSCLC. Besides, the growth in the test with NCI-H522 lung was 81%; in the test on A549/ATCC NSCLC it was -3.93% (active); with 786-0 renal, -32% (active); with COLO 205 colon, 19.2%; in the test on DU-145 prostate, -22.1% (active); in the test with K-562 leukemia, 19.9%. Also, the growth is -49.9% (active) in the test on MALME-3M melanoma; 60.6% in the test on MDA-MB-231 breast; -12.3% (active) in the test on RXF 393 renal; 44.8% with SF-268 CNS; 39.4% in the test with SF-295 CNS; 10.9% with SF-539 CNS. Further, the figures for the growth in the test on UACC-257 melanoma and with M14 melanoma were 74.5% and 18.8%, respectively.

As to `CC(=O)C1=C(C)NC(NNc2ccccc2)=NC1c1ccc([N+](=O)[O-])cc1` (stereo not given), the growth is 95.3% with NCI-H23 lung; 96.7% in the test on NCI-H226 lung; 84.6% in the test with NCI-H322M lung; 113% in the test on HOP-62 NSCLC; 99.9% in the test with NCI-H460 lung; 99.7% with HOP-92 NSCLC. Further, the growth is 76.9% with NCI-H522 lung; 88.1% with A549/ATCC NSCLC; 97.8% with 786-0 renal; 106% in the test on COLO 205 colon; 99.4% in the test on DU-145 prostate; 49% in the test with K-562 leukemia. Also, the growth was 116% with MALME-3M melanoma; 88.1% in the test with MDA-MB-231 breast; 102% with RXF 393 renal; 80.7% with SF-268 CNS; 87.4% in the test on SF-295 CNS; 99.9% in the test on SF-539 CNS. The growth with UACC-257 melanoma was 104%; in the test with M14 melanoma, 101%.

Turning to `Cc1ccc(Nc2nc(SC(C)C)nc(-c3ccccc3)c2C#N)cc1`, the growth was 86.1% in the test with NCI-H23 lung; 76.1% in the test on NCI-H226 lung; 70.7% in the test on NCI-H322M lung; 72.2% with HOP-62 NSCLC; 95.2% in the test with NCI-H460 lung; 80.7% with HOP-92 NSCLC. In addition, the growth is 83.7% in the test on NCI-H522 lung; 96.2% with A549/ATCC NSCLC; 92.2% in the test with 786-0 renal; 112% in the test on COLO 205 colon; 104% in the test on DU-145 prostate; 103% in the test on K-562 leukemia. The growth was 75.3% with MALME-3M melanoma; 82.1% in the test with MDA-MB-231 breast; 84.1% in the test on RXF 393 renal; 82% in the test with SF-268 CNS; 93.9% with SF-295 CNS; 84.3% in the test on SF-539 CNS. In addition, the growth in the test with UACC-257 melanoma is 113%; in the test with M14 melanoma, 116%.

As for `Cc1[nH]c(C(=O)Nc2ccccc2OCc2cccc(C(=O)NC3CCCNC3)c2)c(Cl)c1Cl` (stereo not given), the growth is -76.7% (active) in the test on NCI-H23 lung; 73.3% in the test with NCI-H226 lung; -93.7% (active) with NCI-H322M lung; -42.2% (active) with HOP-62 NSCLC; -68.5% (active) with NCI-H460 lung; 47.9% in the test with HOP-92 NSCLC. The growth in the test on NCI-H522 lung is -50.9% (active); with A549/ATCC NSCLC, -52.6% (active); with 786-0 renal, -71.6% (active); in the test on COLO 205 colon, -33.2% (active); with DU-145 prostate, -89% (active); in the test with K-562 leukemia, -38.9% (active). For the same compound, the growth with MALME-3M melanoma was -68.4% (active); in the test on MDA-MB-231 breast, -68% (active); with RXF 393 renal, -69.4% (active); in the test with SF-268 CNS, 25.1%; with SF-295 CNS, -87.9% (active); with SF-539 CNS, -84.6% (active). In addition, the growth in the test on UACC-257 melanoma was 94.6%; in the test on M14 melanoma, -87% (active).

Consider `CN1CCN(Cc2ccc(NC(=O)c3cncc(C#Cc4cnc5ccc(OCCCS(C)(=O)=O)nn45)c3)cc2C(F)(F)F)CC1`, for which the growth in the test with NCI-H23 lung was -50.9% (active); in the test with NCI-H226 lung, -60.1% (active); in the test on NCI-H322M lung it was -16.6% (active); in the test with HOP-62 NSCLC, -47.7% (active); in the test with NCI-H460 lung, -64.1% (active); in the test with HOP-92 NSCLC it was -27.3% (active). Further, the growth was -76% (active) in the test on NCI-H522 lung; -9.65% (active) in the test with A549/ATCC NSCLC; -16% (active) in the test with 786-0 renal; -66.9% (active) in the test with COLO 205 colon; 1.01% (active) in the test on DU-145 prostate; 5.44% (active) in the test on K-562 leukemia. Besides, the growth with MALME-3M melanoma is -80.5% (active); in the test on MDA-MB-231 breast, -20.7% (active); in the test on RXF 393 renal, -79.6% (active); in the test with SF-268 CNS it was -45.8% (active); in the test with SF-295 CNS, 0.237% (active); in the test on SF-539 CNS, -68.4% (active). Moreover, the growth was -27.6% (active) in the test on UACC-257 melanoma and -78.9% (active) with M14 melanoma.

Take `O=C(/C=C/C=C/c1csc(Br)n1)NO`: the growth in the test with NCI-H23 lung was 103%; with NCI-H226 lung it was 103%; with NCI-H322M lung, 99.4%; with HOP-62 NSCLC, 112%; with NCI-H460 lung, 92.2%; in the test with HOP-92 NSCLC it was 129%. Besides, the growth in the test on NCI-H522 lung is 79.1%; with A549/ATCC NSCLC it was 93.5%; with 786-0 renal, 101%; with COLO 205 colon, 110%; in the test with DU-145 prostate, 94.3%; with K-562 leukemia, 73%. Further, the growth in the test with MALME-3M melanoma was 85.2%; in the test with MDA-MB-231 breast, 106%; in the test with RXF 393 renal, 95.2%; in the test with SF-268 CNS it was 102%; in the test with SF-295 CNS it was 107%; in the test with SF-539 CNS, 83.2%. Moreover, the growth is 79.8% in the test with UACC-257 melanoma and 94.6% with M14 melanoma.

For the compound `COc1cccc2c1C=CC1(O2)Oc2cccc(OC)c2C=C1C` (stereo not given), the growth with NCI-H23 lung was 34.8%; in the test on NCI-H226 lung, 57.4%; in the test on NCI-H322M lung, 46.1%; in the test with HOP-62 NSCLC, 55.9%; in the test with NCI-H460 lung, 7.1% (active); in the test with HOP-92 NSCLC, -5.13% (active). Moreover, the growth is 12.6% in the test on NCI-H522 lung; 25.1% in the test on A549/ATCC NSCLC; 26.9% with 786-0 renal; 16.6% with COLO 205 colon; 31.5% in the test with DU-145 prostate; 8.28% (active) in the test with K-562 leukemia. The growth in the test with MALME-3M melanoma was 60.4%; in the test on MDA-MB-231 breast it was 0.892% (active); in the test on RXF 393 renal it was -18.2% (active); in the test with SF-268 CNS, 55.3%; in the test on SF-295 CNS it was 6.46% (active); in the test on SF-539 CNS, -9.43% (active). Moreover, the values for the growth with UACC-257 melanoma and with M14 melanoma were 73.9% and 1.02% (active), respectively.
